Bioassay records as filed in PubChem.
AmpC inh detg = qHTS Inhibitors of AmpC Beta-Lactamase (assay with detergent). P00811. AmpC hydrolysis of nitrocefin, absorbance 480 nm, 0.01% Triton. Potency, µM (doses to about 114 µM), for inactives: top-dose activity change, negative = inhibition, actives largely listed as inhibitors. hit rate 0.041% among 370,000. AID 485294, 2010;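 note: potency is the fitted concentration of half-maximal effect; 0% = no-compound wells and -100% = no-enzyme wells; nearly all actives have a fitted effect of over 25% in size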
Target sequence (P00811 whole entry, looked up): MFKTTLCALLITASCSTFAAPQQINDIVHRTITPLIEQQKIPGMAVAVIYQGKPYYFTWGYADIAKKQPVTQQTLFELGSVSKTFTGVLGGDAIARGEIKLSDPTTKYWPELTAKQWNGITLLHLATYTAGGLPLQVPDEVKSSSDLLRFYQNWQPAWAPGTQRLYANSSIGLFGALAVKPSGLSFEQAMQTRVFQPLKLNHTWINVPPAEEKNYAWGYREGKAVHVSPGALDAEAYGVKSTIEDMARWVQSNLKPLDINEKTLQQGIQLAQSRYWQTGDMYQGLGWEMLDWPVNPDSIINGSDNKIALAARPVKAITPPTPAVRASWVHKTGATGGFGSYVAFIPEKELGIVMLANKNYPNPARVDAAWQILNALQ
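20 mM phosphate pH 7.0 + 0.01% (detergent screen) or 0.0001% Triton X-100; 5.3 nM AmpC reagent; cpd preinc 15 min RT; nitrocefin (800 uM stock) to start; A480 q20 s × 4 min; Activity was normalised to no-enzyme and no-compound control wells.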
AmpC no deterg = qHTS Inhibitors of AmpC Beta-Lactamase (assay without detergent); P00811; AmpC nitrocefin hydrolysis, absorbance 480 nm, 0.0001% Triton; Potency, µM (titrated, usually from 57.1 µM), for inactives: at the top dose activity change, negative = inhibition, hits mostly inhibitors; hit rate 0.52% among 330,000;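 note: potency is the fitted concentration of half-maximal effect; plate controls were no compound for no effect and no enzyme for full effect; nearly all actives have a fitted effect of over 20% in size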
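20 mM phosphate pH 7.0 + 0.01% (detergent screen) or 0.0001% Triton X-100; 5.3 nM AmpC reagent; cpd preinc 15 min RT; nitrocefin (800 uM stock) to start; A480 q20 s × 4 min; Activity was normalised to no-enzyme and no-compound control wells.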
AMA1-RON2 inh = qHTS for Inhibitors of AMA1-RON; Towards Development of Antimalarial Drug Lead: Primary Screen. AlphaScreen AMA1-biotinylated RON2 peptide binding. Potency, µM (titrated, usually from 58.2 µM), without a hit: top-dose activity change, negative = inhibition, usual class: inhibitors. hit rate 0.2% among 360,000. AID 720542, 2013;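 note: potency is the fitted concentration of half-maximal effect; 0% = vehicle wells and -100% = peptide control; nearly all actives have a fitted effect of over 45% in size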
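AMA1 (3D7) with his tag at 25 nM final met compounds first, then biotinylated RON2 peptide at 25 nM; detection used donor plus acceptor beads, 10 µg/mL apiece, read by AlphaScreen after 30 min at room temperature.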
Shiga toxin inh = A qHTS for Small Molecule Inhibitors of Shiga Toxin; Vero cells, Shiga toxin protein synthesis inhibition reporter; inhibition, % at 38.7 µM; hit rate 9.2% among 290,000; in the data active = inhibition mostly above about 28%, no sharp cut-off; inactive = mostly below about 43%; note: 0% is about no effect
SARS PLpro yeast-1 = qHTS of Yeast-based Assay for SARS-CoV PLP; S. cerevisiae expressing SARS-CoV PLpro, growth rescue; Potency, µM (highest dose often 32.9 µM), for the others: at the highest dose activity, positive = growth rescue, most hits filed as activators; hit rate 0.19% among 330,000; AID 485353, 2010; calls by dose curve; note: potency is the fitted concentration of half-maximal effect; 0% is about no effect; nearly all actives have a fitted effect of over 55% in size
CHX counter = Cycloheximide Counterscreen for Small Molecule Inhibitors of Shiga Toxin | cell reporter, cycloheximide protein synthesis inhibition counterscreen | max response, % | hit rate 12% among 300,000; in the data active = max response mostly above about 13%, no sharp cut-off; inactive = mostly below about 14%; note: read at 38.3 µM for the half of the compounds with a filed dose; 0% is about no effect
SARS PLpro yeast-2 = qHTS of Yeast-based Assay for SARS-CoV PLP: Hit Validation; shares compounds with SARS PLpro yeast-1; calls only; hit rate 19% among 1,000; yeast expressing SARS-CoV PLpro, growth phenotype rescue; call rule not given here
Starred values were filed as active, the others as inactive; i = inactive; ? = inconclusive; . = no result shown; + = active, no number; [ ] = remark or other dose. Shown is part of a subset that was picked to be rich in hits. Unless noted, calls come from the whole dose curve; as a rule, active = well fitted curve in the direction sought with a large enough effect; inconclusive = small, poorly fitted or top-dose-only effect, or another doubt; inactive = no such curve, though single readings can be large; an effect the other way counts as inactive or inconclusive.

SMILES	AmpC inh detg	AmpC no deterg	AMA1-RON2 inh	Shiga toxin inh	SARS PLpro yeast-1	CHX counter	SARS PLpro yeast-2
COc1cc(Cl)cc(C=O)c1OCC(=O)O	6%	-8%	-5%	-8	-2%	-1	.
O=C(OCc1ccccc1)c1ccc2c(c1)-c1ccccc1C2=O	-1%	-9%	7%	27*	16µM*	16*	i
C=CCOc1nc2c(c(=O)n(C)c(=O)n2C)n1Cc1ccc(Cl)cc1	?	-14%	6%	-7	25%	-2	.
Cc1cc2c(ncn2C)c(NS(=O)(=O)c2ccccc2Cl)c1C	2%	?	2%	22	4%	6	.
O=C1CCCN1CC1CCCN(Cc2nc(COc3ccccc3)no2)C1 (stereo not given)	5%	-3%	7%	-6	-1%	9	.
N#CC1=C(N)Oc2c(ccc3cccnc23)C1c1cccnc1 (stereo not given)	1%	-8%	-38%	3	?	-1	i
O=C(NCc1ccc(Cl)cc1)C(=O)NCC1OCCN1S(=O)(=O)c1ccc2c(c1)OCCO2 (stereo not given)	-13%	-17%	-5%	-11	-21%	-2	.
COc1ccc(COC(=O)c2ccc(S(=O)(=O)N3CCC(C)CC3)cc2)cc1	-13%	-3%	-8%	-7	-6%	-1	.
COC(=O)c1ccccc1NC(=O)c1noc2c1CCCC2	-12%	19%	10%	21	0%	-3	.
Cc1ccc(C)c(/C=N/NC(=S)NC(C)C)c1	?	-23%	21%	5	7.1µM*	-2	?
O=C(Nc1nc2ccccc2n1CCN1CCOCC1)c1ccc(Cn2cc([N+](=O)[O-])cn2)o1	3%	32%	44%	-5	2%	-3	.
COC(=O)Nc1sc2c(c1C(N)=O)CCC(C)C2 (stereo not given)	-4%	-21%	0%	-3	0%	-2	.
O=C(Nc1cccnc1)c1cnn2cccnc12	?	-10%	-5%	24	-2%	0	.
COc1ccc(CNC(=O)c2cc3cc4ccc(C)cc4nc3o2)cc1	1%	.	.	.	.	.	.
COc1ccc(-c2c(C#Cc3ccsc3)c3cc(-c4ccc5c(c4)OCO5)ccc3n2C)cc1	-4%	-39%	0%	.	-9%	.	.
CCC1Sc2ccc(S(=O)(=O)CCC(=O)N3CCc4ccccc43)cc2NC1=O (stereo not given)	-3%	-23%	22%	20	3%	-3	.
CCOCCCNS(=O)(=O)c1ccccc1	1%	-2%	-9%	-1	-5%	-3	.
Cc1ccc(NC(=O)c2cc(S(=O)(=O)N3CCCC3)cn2C)cc1C	-5%	-14%	9%	-2	2%	-1	.
O=C(Cc1cc(=O)[nH]c(=O)[nH]1)N1CCN(C(=O)c2ccco2)CC1	9%	-12%	7%	-1	1.8µM*	-6	i
CCOc1ccc(N2CC(c3nc4ccccc4n3Cc3ccccc3F)CC2=O)cc1 (stereo not given)	-6%	.	.	.	.	.	.
CCOC(=O)N1CCC(N2Cc3cccc(C(=O)N4CCN(C5CCCCC5)CC4)c3C2=O)CC1	?	13%	-5%	32	20µM*	-9	i
Cc1cc(C(=O)Nc2cccc(S(=O)(=O)N3CCOCC3)c2)c2ccccc2n1	.	38%	-5%	.	0%	.	.
CC1CC(C)(C)NC(=S)N1CC(=O)N(C)Cc1ccccc1 (stereo not given)	-4%	-16%	1%	-9	?	-3	i
Oc1ccc(/C=N/Nc2cc(N3CCCC3)nc(N3CCCC3)n2)cc1O	-13%	-27%	25%	-16	?	-2	i
CCOC(=O)N1CCC(=NNC(N)=O)C1	.	.	79%	.	.	.	.
SMILES	AmpC inh detg	AmpC no deterg	AMA1-RON2 inh	Shiga toxin inh	SARS PLpro yeast-1	CHX counter	SARS PLpro yeast-2
CNc1nc(-c2ccccn2)nnc1-c1ccccc1	-2%	5%	-11%	22	?	4	i
C/C(CC(c1ccccc1)c1c(O)c2ccccc2oc1=O)=N\NC(N)=S (stereo not given)	?	-8%	35%	26	11µM*	-1	i
COc1ccc(N(CC(=O)NCc2ccc(Cl)cc2)S(=O)(=O)c2c(C)nn(C)c2C)cc1	-2%	164%	-10%	-18	-6%	-12	.
Cc1ccc2cccnc2c1N	-6%	-4%	39%	13	?	17	i
COc1ccc(CCNC(=O)C2CCC(CNS(=O)(=O)c3ccc(C)cc3)CC2)cc1OC (stereo not given)	1%	.	.	.	.	.	.
COc1ccc(/C=N/NC(=O)c2nc(-c3ccccc3)n(-c3ccccc3)n2)c(O)c1	?	-35%	52%	-10	2.8µM*	-3	+
Cc1ccc(SCCC(=O)Nc2cccc(N(C)S(C)(=O)=O)c2)cc1	3%	-13%	3%	5	-7%	12	.
O=C(O)c1cc2nc3c(c(C(F)(F)F)n2n1)CCCC3	7%	-7%	16%	-4	1%	-3	.
O=C(CN1CCCCC1)c1ccc(OC(F)F)cc1	-1%	-19%	-13%	-6	?	-5	i
CC(=O)Oc1ccc(C(=O)[C@H]2[C@H]3C(=O)N(c4ccc5ccccc5c4)C(=O)[C@H]3[C@@H]3C=CC=NN32)cc1	-8%	8%	-13%	41	3.2µM*	37*	i
CN(C)CCNC(=S)Nc1cccc(Cl)c1	-7%	-14%	-1%	47	?	-1	i
OCCN1CCN(c2ncnc3c2ncn3[C@H]2CN(Cc3ccccc3)C[C@@H](CO)O2)CC1	.	.	23%	.	.	.	.
Cc1nc([N+](=O)[O-])c(Sc2nc3ccc([N+](=O)[O-])cc3[nH]2)n1Cc1ccccc1	-4%	-27%	-18%	-5	10µM*	-2	i
CC(=O)Nc1ccc(NC(=O)C2Cc3c(-c4cccc(NC(C)=O)c4)ccnc3O2)cc1 (stereo not given)	.	.	-28%	.	.	.	.
Cc1ccsc1C(=O)NNC(=O)Nc1ccc(Cl)c(Cl)c1	0%	-33%	86%	35	-1%	14	.
Cc1oc(/N=C/c2ccccc2)c(C#N)c1C	?	-14%	-10%	-4	0%	1	.
CCc1ccc(OCCNC(=O)OCc2ccccc2)cc1	?	-13%	?	40	-1%	-2	.
O=C(Cn1nc(Cl)nc1Cl)c1ccc2c(c1)OCCO2	?	-21%	42%	-7	11µM*	-2	?
